ELG1 genotoxic: genotoxicity induction in ELG1-luciferase HEK293T cells. HEK293T ELG1-luciferase reporter, luminescence, 16 h. Potency, µM (highest dose often 46 µM), for the others: at the highest dose activity change, positive = activation, actives largely listed as activators. 330,000 compounds, 1.3% hits. AID 504466; note: % of control where 0% means no effect; nearly all actives have a fitted effect of over 60% in size
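Quantitative HTS format in 1536-well plates. HEK293T ELG1-luciferase reporter cells receive test compound and are incubated 16 hr at 37 °C, 5% CO2; ONE-Glo added, 30 min room temperature, then luminescence read.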
FLuc modulator: firefly luciferase modulation, counter-screen for miR-21 project; P08659; purified FLuc, Km substrates, luminescence inhibition; Potency, µM (titrated, usually from 57.5 µM), for inactives: at the highest dose activity change, negative = inhibition, most hits filed as inhibitors; 360,000 compounds, 6.9% hits; AID 588342;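 note: plate controls were vehicle for no effect and reference inhibitor for full effect; nearly all actives have a fitted effect of over 55% in size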
Target sequence (P08659 whole entry, looked up): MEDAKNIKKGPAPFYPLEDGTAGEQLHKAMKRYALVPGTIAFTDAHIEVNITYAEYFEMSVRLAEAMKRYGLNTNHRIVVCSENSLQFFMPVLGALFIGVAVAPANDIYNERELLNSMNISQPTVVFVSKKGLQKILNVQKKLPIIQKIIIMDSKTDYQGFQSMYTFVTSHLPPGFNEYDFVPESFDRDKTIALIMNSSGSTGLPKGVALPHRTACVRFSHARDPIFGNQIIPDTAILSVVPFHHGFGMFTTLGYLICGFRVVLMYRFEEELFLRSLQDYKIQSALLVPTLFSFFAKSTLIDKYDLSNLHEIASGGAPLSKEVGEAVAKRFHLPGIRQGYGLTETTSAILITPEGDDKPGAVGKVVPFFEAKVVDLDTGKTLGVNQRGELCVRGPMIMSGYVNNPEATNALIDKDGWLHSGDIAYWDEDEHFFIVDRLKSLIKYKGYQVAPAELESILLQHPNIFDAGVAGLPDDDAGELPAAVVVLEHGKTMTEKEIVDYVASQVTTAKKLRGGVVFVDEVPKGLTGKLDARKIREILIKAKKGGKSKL
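Purified P. pyralis luciferase (10nM final) with 10uM D-luciferin and 10uM ATP (Km levels) in 50mM Tris acetate pH 7.5, 10mM Mg acetate, 0.01% Tween-20, 0.05% BSA; qHTS 6-point titration, ~60 µM downward; luminescence read.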
Rab9 promoter act: activators of Rab9 promoter; Potency, µM (series often up to 9.22 µM), without a hit: at the highest dose activation, negative = inhibition, hits mostly activators; Huh7 Rab9 promoter-luciferase reporter, luminescence, 24 h; 320,000 compounds, 2.8% hits; note: % of control where 0% means no effect; nearly all actives have a fitted effect of over 60% in size
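Luminescence read-out: Huh7 cells stably expressing Rab9-luciferase, treated 24 h with compound at 37 °C, then lysed with luciferase reagent for 10 min at ambient before reading.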
SMN2 splice enh: SMN2 splice variant enhancement; AID 1458; Potency, µM (doses to about 46.1 µM), without a hit: at the top dose activity change, positive = activation, most hits filed as activators; HEK293 SMN2-luciferase splicing reporter, luminescence, 30-36 h; 210,000 compounds, 2.8% hits; note: % of control where 0% means no effect; nearly all actives have a fitted effect of over 55% in size
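qHTS luciferase splicing reporter: luminescence rises when SMN2 exon 7 is included in transfected HEK293 cells. Compound exposure lasted 30-36 h at 37C, with 4.5 mM final sodium butyrate as control, followed by a ONE-Glo read.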
NPC1 promoter act: activates the NPC1 promoter; AID 485313; Potency, µM (doses to about 9.22 µM), for inactives: at the highest dose activation, actives largely listed as activators; Huh7 NPC1 promoter luciferase reporter, 24 h; 320,000 compounds, 2.4% hits; note: % of control where 0% means no effect; nearly all actives have a fitted effect of over 60% in size
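Luminescence read-out of NPC1 promoter-driven luciferase in stably transfected Huh7 cells; compounds delivered in DMSO and left 24 h at 37C, 5% CO2, qHTS titration format.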
ELG1 repair inh: ELG1-dependent DNA repair inhibition; HEK293T ELG1-luciferase reporter, luminescence, 16 h; DNA damage induced by 5-fluorouridine; 330,000 compounds, 2.3% hits; Potency, µM (titrated, usually from 46.1 µM), inactives show top-dose activity change, negative = inhibition, usual class: inhibitors; note: % is set by controls: 0 for no effect and ±100 for the full control effect; nearly all actives have a fitted effect of over 55% in size
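Overnight (16 hr) co-exposure of 2,000 cells/well to 5-fluorouridine and compound at 37 °C preceded detection. Luciferase was quantified via ONE-Glo luminescence; loss of signal denotes inhibition.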
* hit, by the source's call; ? = inconclusive; / = no result given. Rows were chosen to be rich in hits. Some 9.2% of all compounds tested hit in one or more screens of this group. Calls come from the whole dose curve; as a rule, active = well fitted curve in the direction sought with a large enough effect; inconclusive = small, poorly fitted or top-dose-only effect, or another doubt; inactive = no such curve, though single readings can be large; an effect the other way counts as inactive or inconclusive. Potency is the fitted concentration of half-maximal effect.

SMILES	ELG1 genotoxic	FLuc modulator	Rab9 promoter act	SMN2 splice enh	NPC1 promoter act	ELG1 repair inh
O=S(=O)(c1ccccc1)N1CCC2(CCN(Cc3ccncc3)CC2)CC1	/	/	/	-21%	/	/
COCCOC(=O)N/C=C\c1nc2ccccc2c(=O)[nH]1	6%	?	0%	18%	-7%	5%
Cc1ccc(NC(=O)c2cnccn2)cc1	?	?	3.2µM*	6.3µM*	2.5µM*	?
CC(C)Cn1nc(NS(=O)(=O)c2cccc3nonc23)c2cc3ccccc3nc21	-3%	?	-4%	/	-3%	-3%
O=C(O)CCc1ccc(-c2cccs2)n1NC(=O)c1ccco1	1%	-2%	-3%	?	0%	13%
COc1cc(/C=N/NC(=S)NC2CC3C=CC2C3)cc(OC)c1OC (stereo not given)	0%	-10%	1%	/	-4%	18µM*
COc1ccc(OCC(O)Cn2c(Nc3cccc(C)c3)nc3c2c(=O)n(C)c(=O)n3C)cc1 (stereo not given)	-2%	-8%	2%	-5%	-2%	18µM*
CNS(=O)(=O)c1ccc(NC(=O)c2cc(-c3ccncc3)nc3ccc(Cl)cc23)cc1	12%	0%	7%	/	0%	-10%
CSC1=N/C(=C\c2ccc(C)s2)C(=O)S1	3%	-3%	-4%	11%	0%	6%
CCOc1ccccc1NC(=O)Nn1cnnc1	4%	0%	6%	/	4%	0%
COc1cc(NC(=O)CN2CCN(CC(=O)Nc3ccc(F)cc3)CC2)cc(OC)c1	/	-5%	/	/	/	/
CCCCOc1ccc(-c2nc(=S)[nH][nH]2)cc1	30%	?	?	10µM*	26%	?
CC(C)c1ccc(N(C(=O)c2csnn2)C(C(=O)NC2CCCC2)c2cccnc2)cc1 (stereo not given)	-3%	-3%	-4%	/	-6%	-9%
Cc1ccc(NC(=O)c2cc(S(=O)(=O)NC3CCCCC3)ccc2F)cc1Cl	/	3%	/	/	/	/
Cc1cc(C)cc(C(=O)Nc2ccc(-c3nc4ncccc4o3)cc2)c1	/	1%	/	-5%	/	/
COc1ccc(/C=C\c2onc(C)c2S(=O)(=O)N2CCC(C(=O)Nc3ccc(C)cc3C)CC2)cc1	/	-1%	/	-16%	/	/
Oc1ccc(/C=N/NC(=S)Nc2cccnc2)c(O)c1O	-17%	19µM*	-3%	/	-3%	15µM*
CC(C)c1ccc(NC(=S)NCc2cccs2)cc1	?	15µM*	20%	17%	24%	?
COc1ccc(/C=C2\COc3ccccc3C2=O)c(OC)c1	?	4.8µM*	0%	/	-17%	?
CCOC(=O)c1csc(NC(=O)c2cc(OC)c(OC)c(OC)c2)n1	2%	-3%	-4%	-8%	-4%	5.8µM*
Cc1csc2nc(CSc3ccc(Cl)cc3)cn12	?	5.4µM*	2.5µM*	5µM*	2.5µM*	?
O=C(Nc1ccc2c(c1)OCCO2)N1CCN(Cc2ccccc2)CC1	2%	13µM*	?	18%	?	?
O=C(Nc1ccccc1)c1csc(-c2ccccc2)n1	8%	21µM*	16%	2%	12%	?
Cc1noc(C)c1COC(=O)c1ccc(-c2nc3ccccc3s2)s1	7.3µM*	5.4µM*	3.5µM*	10µM*	?	?
CSc1ccccc1NC(=O)Nc1ccc(Cl)cc1	?	11µM*	?	-31%	?	?
O=C(Nc1ccc(C(=O)Nc2ccc(C(=O)Nc3ccc(S(=O)(=O)O)c4cc(S(=O)(=O)O)cc(S(=O)(=O)O)c34)cc2)cc1)Nc1ccc(C(=O)Nc2ccc(C(=O)Nc3ccc(S(=O)(=O)O)c4cc(S(=O)(=O)O)cc(S(=O)(=O)O)c34)cc2)cc1	/	/	/	10%	/	/
O=C(N/N=C\c1ccc2c(c1)OCO2)c1ccco1	15µM*	8.5µM*	1.8µM*	/	3.2µM*	?
CC(=O)c1c(C)[nH]c(C(=O)CN2C(=O)NC3(CCCCC3C)C2=O)c1C (stereo not given)	7%	-1%	2%	/	-3%	?
CN(CC1CCCO1)S(=O)(=O)c1ccc(C(=O)Nc2ccc3c(c2)OCO3)cc1 (stereo not given)	-4%	-7%	-9%	-28%	-3%	12µM*

Assay outcomes (PubChem BioAssay)
